The other results are listed elsewhere or left out. Records with an inconclusive call do not appear. The source made the active and inactive calls. Calls come from the whole dose curve; as a rule, active = well fitted inhibition curve with a large enough effect; inconclusive = small, poorly fitted or top-dose-only effect; inactive = no such curve, though single readings can be large or run the other way.
What follows are compounds tested on pyruvate kinase (Trypanosoma brucei) (assay: qHTS of Trypanosoma Brucei Inhibitors: Confirmatory Assay for Cherry-picked Compounds). Details: recombinant TbPYK, Kinase-Glo ATP luminescence; series mostly up to 76.9 µM; activity change, negative = inhibition: at the top concentration.
Source text: Members of the Trypanosomatidae family of parasitic protozoans cause a spectrum of diseases throughout the tropical and subtropical world. Sleeping sickness, caused by two subspecies of Trypanosoma brucei, is endemic to areas of sub-Saharan Africa, while Chagas' disease, a manifestation of Trypanosoma cruzi infection, is prevalent throughout Central and South America. In addition, many species of Leishmania are responsible for a range of cutaneous and visceral diseases, causing ulcers, destructive lesions and kalaazar, a lethal infection of the viscera. These diseases cause severe public health and economic burdens on populations that are often already caught in a tragic cycle of poverty, poor nutrition and disease. Collectively, parasites of the trypanosomatid family infect 30 million people worldwide (~500 million live in endemic areas), and account for ~130K deaths annually. Existing treatments have developed little in the past 50 years, and suffer from toxicity, poor efficacy and resistance; the goal of this project is to develop lead drugs that will be suitable for entry into pre-clinical trials. […] Glycolysis in axenically cultured T. cruzi, representing the intracellular pathogenic stage, is also essential for these parasites. {Engel, 1987} This project aims to discover and optimize selective inhibitors of the glycolytic enzyme pyruvate kinase (PYK) from Trypanosoma brucei, the parasite that causes sleeping sickness. […] Trypanosomatid PYKs show significant differences from their human counterparts including only 47-50% sequence identity and different allosteric and activation properties.{Callens, 1992} To this end, a qHTS was done against the MLSMR to discover inhibitors. NIH Molecular Libraries Probe Production Network [MLPCN] NIH Chemical Genomics Center [NCGC] Grant: MH095452 PI Name: Malcolm Walkinshaw, University of Edinburgh
Two uL of TbPYK/substrate buffer (columns 1-3, 5-48) are dispensed into Greiner white solid bottom 1536-well assay plates; column 4 receives only TEA buffer as 0x TbPYK controls. Compounds are then transferred via Kalypsys pin tool equipped with 1536-pin array (10 nL slotted pins, V&P Scientific, San Diego, CA). Following addition of compound, 2 uL of ADP (130 uM final concentration, all columns) is added to initiate the reaction. The plates are then incubated at room temperature for 45 minutes. Kinase-Glo Plus reagent is added (3 uL) and plates incubated for 10 minutes, before being transferred to a ViewLux high-throughput CCD imager (PerkinElmer) wherein single end-point measurements of luminescence are acquired using a clear filter. All reagents are diluted in an assay buffer consisting of 50 mM TEA (pH 7.2), 100 mM KCl, 10 mM MgCl2, 0.05% BSA and 0.01% Tween-20. All screening operations will be performed on a fully integrated robotic system (Kalypsys, San Diego, CA) containing one RX-130 and two RX-90 anthropomorphic robotic arms (Staeubli, Duncan, SC). Library plates will be screened starting from the lowest and proceeding to the highest concentration. Vehicle-only plates, with DMSO being pin-transferred to columns 5-48, will be inserted uniformly at the beginning and the end of each library in order to monitor and record any shifts in the background, which can be affected by reagent dispensers or loss in enzyme activity over time. Screening data will be corrected, normalized, and concentration-effect relationships will be derived by using publicly-available curve fitting algorithms developed in-house (http://ncgc.nih.gov/pub/openhts).
% is set by controls: 0 for no effect and ±100 for the full control effect; potency is the fitted concentration of half-maximal effect.
Note: nearly all actives have a fitted effect of over 70% in size.

| SMILES | Potency | activity change, negative = inhibition |
| --- | --- | --- |
| O=C(CCCCCn1c(=S)[nH]c2ccsc2c1=O)NC1CCCCC1 | 14.1 µM (active) |  |
| O=c1ccc2c(-c3ccccc3S(=O)(=O)O)c3ccc(O)c(O)c3oc-2c1O | 8.91 µM (active) |  |
| O=c1[nH]c2ccccc2n2c(-c3ccccc3)nnc12 | 0.126 µM (active) |  |
| O=C(CSc1ccc(-c2ccco2)nn1)Nc1cccc(F)c1 | 15.8 µM (active) |  |
| c1ccc(-c2nnc3n2NC(c2ccc4c(c2)OCO4)S3)cc1 (centres undefined) | 0.0708 µM (active) |  |
| CSc1c(SCc2ccccc2)cnn(Cc2ccccc2)c1=O | 17.8 µM (active) |  |
| NC(=O)c1c(Nc2nc3c(F)cccc3s2)sc2c1CCCC2 | 4.47 µM (active) |  |
| COCCNC(=O)Nc1ccc2nc(-c3ccco3)c(-c3ccco3)nc2c1 | 11.2 µM (active) |  |
| COC(=O)/C=C\C(=O)Nc1cccc([N+](=O)[O-])c1 |  | -92% (inactive) |
| CN(c1ccccc1)S(=O)(=O)c1cccc(NC(=O)Cc2ccc(Cl)cc2)c1 | 6.31 µM (active) |  |
| Cc1cccc(-n2c(N)c(C(=O)N3CCN(C)CC3)sc2=S)c1 | 1 µM (active) |  |
| O=C(Nc1ccc(S(=O)(=O)N2CCOCC2)cc1)c1ccc2ncsc2c1 | 10 µM (active) |  |
| N#Cc1c(N2CCCCC2)nc(N)c2c(N)nc(SCC(=O)O)cc12 | 31.6 µM (active) |  |
| Cc1cc(C#N)c(SCC(N)=O)nc1-c1ccc(F)cc1 | 2.82 µM (active) |  |
| O=C(CN1CCN(c2ccc(O)cc2)CC1)Nc1cc(S(=O)(=O)N2CCOCC2)ccc1Cl | 14.1 µM (active) |  |
| Cc1nc2ccc(S(=O)(=O)NCC(=O)O)cc2s1 | 6.31 µM (active) |  |
| Oc1c(CN2CCOCC2)ccc(CN2CCOCC2)c1O | 20 µM (active) |  |
| O=C(CN1CCN(c2ccc(O)cc2)CC1)Nc1ccc(-c2ccccc2)cc1 | 28.2 µM (active) |  |
| Cc1cc(C2=NNC(=Nc3ccc(S(=O)(=O)N4CCOCC4)cc3)SC2)c(C)n1CC1CCCO1 (centres undefined) | 11.2 µM (active) |  |
| COc1cccc(C(=O)Nc2ccc(N3CCCC3)cc2)c1 | 20 µM (active) |  |
| Cc1ccc(/C=C/C(=O)Nc2ccc([N+](=O)[O-])c(NC(=O)/C=C/c3ccc(C)o3)c2)o1 | 17.8 µM (active) |  |
| O=C1C=CC(=O)N1c1ccc(N2CCCCC2)cc1 | 7.08 µM (active) |  |
| Cc1nonc1C(=O)N/N=C/c1ccc(O)cc1 | 15.8 µM (active) |  |
| COc1ccc(Cc2nnc(NS(=O)(=O)Cc3ccccc3)s2)cc1 |  | -17.7% (inactive) |
| Cc1ccc(C)c2c1cc(C)c1nnc(SCC(=O)Nc3cccc(C(=O)O)c3)n12 | 2.24 µM (active) |  |
| CC(=O)N1CC[n+]2c(-c3ccc([N+](=O)[O-])cc3)csc21 | 1.78 µM (active) |  |
| COc1cc(C2CC(=O)N3CN(Cc4ccccc4)CSC3=C2C#N)ccc1OCc1ccccc1 (centres undefined) | 0.126 µM (active) |  |
| Cc1c(C)c(C)c(S(=O)(=O)N2CCC3(CC2)OCCO3)c(C)c1C |  | 5.05% (inactive) |
| C=CCn1c(=S)[nH]c2scc(-c3ccco3)c2c1=O | 14.1 µM (active) |  |

From PubChem BioAssay AID720569 (National Center for Advancing Translational Sciences (NCATS), 2013)
